We go through four molecules from PMC11062922 (Nature Chemical Biology, 2023).

Read-outs that look alike come from different tables or passages of the source.

Holding throughout (design): species or system human, MV4-11 + K-562 + COLO205 + SK-N-BE2 + OVCAR-8
One experiment concerns ACVR1B. Particulars: read-out: apparent Kd, n = 1.
Another experiment concerns ATM. The settings on record: read-out: apparent Kd; compound concentrations: 100 nM and 1000 nM (sheet 'Samples'), CATDS: 0.55136512573741903; n = 1.
Another experiment concerns PIP4K2C. Particulars: read-out: apparent Kd; compound concentrations: 100 nM and 1000 nM (sheet 'Samples'), CATDS: 0.19748549423912701; n = 1.
The subject of the next experiment is PRKAG2. The settings on record: read-out: apparent Kd; compound concentrations: 100 nM and 1000 nM (sheet 'Samples'), CATDS: 0.19909509316552701; n = 1.
In the next experiment the test system is AGPS. Particulars: read-out: apparent Kd; compound concentrations: 100 nM and 1000 nM (sheet 'Samples'), CATDS: 9.4477869255485902E-2; n = 1.
Another experiment relates to CSNK1D. The settings on record: read-out: apparent Kd, n = 1.
For another experiment, the system named is CSNK1E. The settings on record: read-out: apparent Kd, n = 1.
The subject of a further experiment is ILK. Particulars: read-out: apparent Kd, n = 1.
A further experiment concerns MAPK14. The settings on record: read-out: apparent Kd, compound concentrations: 100 nM and 1000 nM (sheet 'Samples'), n = 1.
A further experiment relates to MAPKAPK2. Particulars: read-out: apparent Kd; compound concentrations: 100 nM and 1000 nM (sheet 'Samples'), CATDS: 0.13321456142161001; n = 1.
For a further experiment, the system named is MDN1. Particulars: read-out: apparent Kd; compound concentrations: 100 nM and 1000 nM (sheet 'Samples'), CATDS: 9.4286494514119495E-2; n = 1.
Another experiment concerns TESK2. The settings on record: read-out: apparent Kd; compound concentrations: 100 nM and 1000 nM (sheet 'Samples'), CATDS: 9.9817052034954598E-2; n = 1.
The test system of the next experiment is TGFBR1. The settings on record: read-out: apparent Kd, n = 1.
The test system of another experiment is MAP2K1. Particulars: read-out: apparent Kd; compound concentrations:100 nM and 1000 nM (sheet 'Samples'); n = 1.
Another experiment relates to MAP2K2. The settings on record: read-out: apparent Kd; compound concentrations:100 nM and 1000 nM (sheet 'Samples'); n = 1.
Another experiment has as its system PIK3CA. The settings on record: read-out: apparent Kd; compound concentrations:100 nM and 1000 nM (sheet 'Samples'); n = 1.
The next experiment relates to PIK3CD. The settings on record: read-out: apparent Kd; compound concentrations:100 nM and 1000 nM (sheet 'Samples'); n = 1.
The next experiment concerns PRKD2. The settings on record: read-out: apparent Kd; compound concentrations:100 nM and 1000 nM (sheet 'Samples'); n = 1.
In another experiment the test system is PRKD3. Particulars: read-out: apparent Kd; compound concentrations:100 nM and 1000 nM (sheet 'Samples'); n = 1.
For another experiment, the system named is PSMC3. The settings on record: read-out: apparent Kd; compound concentrations:100 nM and 1000 nM (sheet 'Samples'); n = 1.
Setting [1] is: compound concentrations:100 nM and 1000 nM (sheet 'Samples').

In the case of `NC(=O)c1cc(-c2ccncc2)cc(-c2ccccc2)c1N` [GSK625137A], the potency estimated from few doses was 1010 nM in the experiment on ACVR1B (compound concentrations: 100 nM and 1000 nM (sheet 'Samples'), CATDS: 0.24390652724185299); 223 nM in the experiment with ATM; 1780 nM in the experiment on PIP4K2C; 1730 nM in the experiment on PRKAG2.

For the molecule `CN1CCN(CCCNc2nccc(-c3c(-c4ccc(F)cc4)nn4cc(C(F)(F)F)ccc34)n2)CC1` [GW621581X], the potency estimated from few doses in the experiment on ACVR1B (compound concentrations: 100 nM and 1000 nM (sheet 'Samples'), CATDS: 0.17734677143715399) is 667 nM; with AGPS, 2190 nM; with CSNK1D (compound concentrations: 100 nM and 1000 nM (sheet 'Samples'), CATDS: 0.11827296398223), 1330 nM; in the experiment with CSNK1E (compound concentrations: 100 nM and 1000 nM (sheet 'Samples'), CATDS: 9.3377022470402096E-2) it was 2250 nM; with ILK (compound concentrations: 100 nM and 1000 nM (sheet 'Samples'), CATDS: 9.8525851125826097E-2) it was 1970 nM; with MAPK14 (CATDS: 0.13638952707170801), 1020 nM. Moreover, the figures for the potency estimated from few doses in the experiment with MAPKAPK2, with MDN1 and in the experiment with TESK2 were 1070 nM, 2200 nM and 1910 nM, respectively.

As to `Nc1nccc(-c2c(-c3ccc(F)cc3)nn3cc(C(F)(F)F)ccc23)n1` [GW568326X], the potency estimated from few doses with ACVR1B (compound concentrations: 100 nM and 1000 nM (sheet 'Samples'), CATDS: 0.37925228743827699) is 526 nM; in the experiment on CSNK1D (compound concentrations: 100 nM and 1000 nM (sheet 'Samples'), CATDS: 0.232202944333886), 1310 nM; with MAPK14 (CATDS: 0.251383978494441), 1100 nM; with TGFBR1 (compound concentrations: 100 nM and 1000 nM (sheet 'Samples'), CATDS: 0.196901676551059), 2000 nM.

In the case of `Cc1cc(Nc2nc(-c3cccc(C)n3)nc3ccccc23)ccn1` [GW872411X], the potency estimated from few doses in the experiment on ACVR1B (setting [1]) was 471 nM; in the experiment on CSNK1D (setting [1]), 1530 nM; with CSNK1E (setting [1]), 1700 nM; in the experiment on ILK (setting [1]), 1610 nM; with MAP2K1, 2130 nM; with MAP2K2 it was 1690 nM. For the same molecule, the potency estimated from few doses in the experiment on PIK3CA is 247 nM; with PIK3CD it was 155 nM; with PRKD2 it was 4.12 nM; in the experiment with PRKD3, 6.25 nM; with PSMC3, 1810 nM; in the experiment with TGFBR1 (setting [1]), 182 nM.
